Laboratory results: PubChem BioAssay
The source made the active and inactive calls. How the calls were made is not given here.

Experiment: inhibition of Brca1/Bard1 split-luciferase complementation, confirmation, counter-screen for Mdm2/MdmX interaction inhibitor project, luminescence, single concentration (AID 504668)
Details: Brca1/Bard1 bimolecular luciferase complementation counterscreen, at 8 µM, hits give high values

Row | Structure (SMILES) | inhibition
1 | COc1cc(OC)cc(C(=O)Oc2c(CN3CCOCC3)cc(Cl)c3cccnc23)c1 | 33.8% (active)
2 | CCOC(=O)c1c(-c2ccccc2)oc2ccc(OCC(O)CNCCN(C)C)cc12 (stereo unspecified) | 35.1% (active)
3 | O=C(NNC(=O)c1ccccc1OCc1ccc(F)cc1)c1ccccc1O | 31.1% (active)
4 | O=C(N/N=C/c1ccc(O)cc1O)c1ccc(CN2C(=O)c3cccc4cccc2c34)cc1 | 29.2% (active)
5 | Cc1ccc(-n2nc(C)c(NC(=O)CCl)c2C)cc1C | 34% (active)
6 | CCN1CCN(Cc2ccc(NC(=O)c3ccc(C)c(NC(=O)c4cccc(-c5cn[nH]c(=O)c5)c4)c3)cc2C(F)(F)F)CC1 | 32% (active)
7 | CCOc1ccccc1CNC(=O)c1cc2oc3ccccc3c2n1CC | 25.6% (active)
8 | CCCCCCCCCCC[N+](C)(C)CC/C=C1/c2ccccc2Sc2ccc(Cl)cc21 | 28.6% (active)
9 | Cc1ccc(C(C)C)c(OCc2nn(CC(=O)c3ccc(Cl)cc3)c3[n+]2CCCCC3)c1 | 25% (active)
10 | COc1ccccc1OCC(=O)N/N=C/c1c(O)ccc2ccccc12 | 27.8% (active)
11 | C=CCSc1nsc(NC(=O)Nc2ccc(F)cc2)n1 | 28% (active)
12 | Cc1ccc(-n2ncc3c(SCc4ccccn4)ncnc32)c(C)c1 | 27.6% (active)
13 | COc1ccc2cc(C(=O)N/N=C/c3sc4ccccc4c3O)ccc2c1 | 32.4% (active)
14 | OC(CNCc1ccc(-c2ccccc2)cc1)c1ccccc1 (stereo unspecified) | 26.9% (active)
15 | Cc1c(CN(C)C)c2c(n1Cc1ccccc1)C(=O)c1ccc(Br)cc1-2 | 29.6% (active)
16 | CC(C)c1ccc(/C=C2\SC(=S)N(CCC(=O)N3CCCCC3CCO)C2=O)cc1 (stereo unspecified) | 29.9% (active)
